Holding throughout (experiment): NCI-60 one-dose screen, 48 h (100 = growth as untreated, 0 = no growth, -100 = all killed)
One assay has as its system DU-145 prostate. The note with it: 10 µM unless noted.
In another assay the test system is K-562 leukemia. The note with it: 10 µM unless noted.
Another assay has as its system MALME-3M melanoma. The note with it: 10 µM unless noted.
The test system of the next assay is MDA-MB-231 breast. The note with it: 10 µM unless noted.
For a further assay, the system named is RXF 393 renal. The note with it: 10 µM unless noted.
The next assay has as its system SF-268 CNS. The note with it: 10 µM unless noted.
In another assay the test system is SF-295 CNS. The note with it: 10 µM unless noted.
The next assay has as its system SF-539 CNS. The note with it: 10 µM unless noted.
The subject of a further assay is UACC-257 melanoma. The note with it: 10 µM unless noted.
The subject of a further assay is M14 melanoma. The note with it: 10 µM unless noted.
Another assay has as its system HCT-15 colon. The note with it: 10 µM unless noted.
Another assay relates to HT29 colon. The note with it: 10 µM unless noted.
The subject of a further assay is SNB-19 CNS. The note with it: 10 µM unless noted.
The test system of another assay is U251 CNS. The note with it: 10 µM unless noted.
The next assay has as its system PC-3 prostate. The note with it: 10 µM unless noted.
A further assay has as its system SK-MEL-5 melanoma. The note with it: 10 µM unless noted.
The test system of another assay is SK-MEL-28 melanoma. The note with it: 10 µM unless noted.
Another assay has as its system UACC-62 melanoma. The note with it: 10 µM unless noted.
In a further assay the test system is LOX IMVI melanoma. The note with it: 10 µM.

Molecules are shown by their SMILES. About 83,000 compounds went through this panel and 20% of them were active in at least one assay; those are over-represented in the sample as a whole.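 Method: cells in 96-well plates; compound added at one concentration; 48 h incubation; percent growth measured; values under 10 scored active.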 Unmarked numbers belong to inactive results. Active and inactive are the calls of the source.

For the compound `COc1ccc(-c2nc3cc(C)ccc3n2CC(=O)N=Nc2c(O)[nH]c3ccccc23)cc1`, the growth is 9.13% (active) in the assay with DU-145 prostate; 4.42% (active) with K-562 leukemia; -60% (active) in the assay on MALME-3M melanoma; -54.2% (active) in the assay on MDA-MB-231 breast; -29.7% (active) with RXF 393 renal; -5.5% (active) in the assay on SF-268 CNS. Further, the growth is 15.4% with SF-295 CNS; -90.2% (active) with SF-539 CNS; -7.27% (active) in the assay on UACC-257 melanoma; -71.5% (active) in the assay on M14 melanoma; -64.7% (active) in the assay on HCT-15 colon; -28.2% (active) with HT29 colon. Moreover, the growth was 19.1% in the assay with SNB-19 CNS; 5.59% (active) in the assay on U251 CNS; 8.89% (active) with PC-3 prostate; -93% (active) in the assay on SK-MEL-5 melanoma; -57.5% (active) with SK-MEL-28 melanoma.
Consider `COc1ccc(-c2ccc(SCC(=O)NCCc3ccc(S(N)(=O)=O)cc3)nn2)cc1`, for which the growth was 96.1% in the assay on DU-145 prostate; 54.1% with K-562 leukemia; 89.3% with MALME-3M melanoma; 92.6% with MDA-MB-231 breast; 80.2% in the assay with RXF 393 renal; 103% with SF-268 CNS. In addition, the growth is 84.9% in the assay on SF-295 CNS; 88.7% in the assay on SF-539 CNS; 55.3% with UACC-257 melanoma; 99.7% in the assay on M14 melanoma; 110% with HCT-15 colon; 96.5% with HT29 colon. Moreover, the growth in the assay with SNB-19 CNS is 77.4%; with U251 CNS it was 91.1%; in the assay with PC-3 prostate it was 81.8%; in the assay with SK-MEL-5 melanoma, 52.9%; in the assay with UACC-62 melanoma, 75.8%; with LOX IMVI melanoma, 89.1%. For the same compound, the growth in the assay on SK-MEL-28 melanoma is 89.1%.
As to `CC12CC[C@@H]3[C@]4(C)COC(c5c(F)cccc5F)O[C@@H]4CC[C@@]3(C)[C@@H]1CC(C1=CCOC1=O)O2` (stereo partly specified), the growth with DU-145 prostate was 76.6%; in the assay on K-562 leukemia, 66.6%; in the assay on MALME-3M melanoma, 60.4%; in the assay on MDA-MB-231 breast it was 36.5%; in the assay with RXF 393 renal it was 83.8%; in the assay on SF-268 CNS, 70.3%. For the same compound, the growth in the assay on SF-295 CNS was 69.1%; with SF-539 CNS it was 33.8%; in the assay with UACC-257 melanoma, 64.6%; in the assay with M14 melanoma it was 66.5%; in the assay on HCT-15 colon, 80.4%; with HT29 colon, 76.5%. Also, the growth in the assay with SNB-19 CNS is 63.2%; with U251 CNS it was 80%; with PC-3 prostate, 56.4%; in the assay with SK-MEL-5 melanoma, 47.4%; in the assay with LOX IMVI melanoma it was 73.1%; with SK-MEL-28 melanoma, 88.8%.
As for `Cc1ccc([C@H]2C(C(=O)c3ccc(Cl)cc3)C3(N[C@@H]2c2ccccc2)C(=O)Nc2ccc(Cl)cc23)cc1` (stereo partly specified), the growth was 71.8% in the assay with DU-145 prostate; 22.2% in the assay on K-562 leukemia; 87.2% in the assay with MALME-3M melanoma; 50.7% in the assay with MDA-MB-231 breast; 27% with RXF 393 renal; 55.8% with SF-268 CNS. For the same compound, the growth in the assay with SF-295 CNS is 48.2%; in the assay with SF-539 CNS, 77%; in the assay with UACC-257 melanoma, 69.8%; with M14 melanoma, 44.8%; with HCT-15 colon, 47.1%; in the assay with HT29 colon, 3.1% (active). In addition, the growth in the assay on SNB-19 CNS was 66.2%; in the assay on U251 CNS it was 47.9%; in the assay on PC-3 prostate it was 14%; in the assay with SK-MEL-5 melanoma it was 77.9%; with UACC-62 melanoma it was 33.8%; in the assay on LOX IMVI melanoma, 39.8%. Also, the growth with SK-MEL-28 melanoma was 69.4%.
As to `Cn1cc(NC(=O)c2cc(NC(=O)c3ccc(C#Cc4ccccc4)cc3)cn2C)cc1C(=O)NCCCN1CCOCC1`, the growth is 56.4% in the assay with DU-145 prostate; -41.5% (active) in the assay on K-562 leukemia; -84.8% (active) in the assay with MALME-3M melanoma; 4.99% (active) in the assay with MDA-MB-231 breast; -4.28% (active) in the assay on RXF 393 renal; 63.2% in the assay on SF-268 CNS. In addition, the growth in the assay on SF-295 CNS was -81.9% (active); with SF-539 CNS, -85.5% (active); with UACC-257 melanoma it was -28.8% (active); in the assay with M14 melanoma it was -86.4% (active); with HCT-15 colon, -59.4% (active); with HT29 colon, -71.2% (active). In addition, the growth in the assay with SNB-19 CNS was 73.3%; with U251 CNS it was -70.1% (active); with PC-3 prostate it was 29.8%; with SK-MEL-5 melanoma it was -92% (active); with UACC-62 melanoma it was -90.9% (active); in the assay on SK-MEL-28 melanoma it was -91.8% (active).
`O=c1oc2ccc(Br)cc2cc1C1=CSc2nc3sc4c(c3c(=O)n2N=C1)CCCC4`: the growth is 107% in the assay with DU-145 prostate; 97.1% in the assay with K-562 leukemia; 89% in the assay on MALME-3M melanoma; 88.2% in the assay with MDA-MB-231 breast; 167% in the assay with RXF 393 renal; 101% in the assay with SF-268 CNS. Besides, the growth with SF-295 CNS was 101%; in the assay with SF-539 CNS it was 100%; with UACC-257 melanoma, 90.9%; in the assay on M14 melanoma, 92.4%; in the assay with HCT-15 colon, 95.1%; in the assay with HT29 colon, 108%. In addition, the growth was 97% in the assay with SNB-19 CNS; 99.3% with U251 CNS; 76.7% in the assay on PC-3 prostate; 96.9% with SK-MEL-5 melanoma; 86.4% with LOX IMVI melanoma; 105% in the assay with SK-MEL-28 melanoma.
In the case of `Cc1ccc(Cc2cnc(NC(=O)c3ccc(/C=C4\SC(=S)N(C)C4=O)cc3)s2)cc1`, the growth was 26.1% in the assay on DU-145 prostate; 23.3% with K-562 leukemia; 25.2% in the assay with MALME-3M melanoma; 41.4% in the assay on MDA-MB-231 breast; 29.4% in the assay on RXF 393 renal; 38.6% in the assay on SF-268 CNS. The growth in the assay on SF-295 CNS was 8.52% (active); with SF-539 CNS it was 12.7%; with UACC-257 melanoma, 30.4%; with M14 melanoma, 20.5%; in the assay on HCT-15 colon it was 18.7%; in the assay on HT29 colon, 23.8%. Moreover, the growth in the assay on U251 CNS was 62.3%; in the assay on PC-3 prostate, 37.3%; with SK-MEL-5 melanoma it was 19.4%; with UACC-62 melanoma, 25.1%; with LOX IMVI melanoma, 34.3%; in the assay with SK-MEL-28 melanoma, 42.1%.
In the case of `C=C1CC[C@@H]2[C@]3(C)COC(c4cn[nH]c4-c4ccc(F)cc4)O[C@@H]3CC[C@@]2(C)[C@@H]1C/C=C1/C(=O)OCC1O` (stereo partly specified), the growth was -23% (active) with DU-145 prostate; -24.2% (active) with K-562 leukemia; -44.7% (active) in the assay with MALME-3M melanoma; -40.5% (active) with MDA-MB-231 breast; -86% (active) in the assay with RXF 393 renal; 16.9% in the assay on SF-268 CNS. Moreover, the growth in the assay on SF-295 CNS is -26.8% (active); in the assay with SF-539 CNS, -83.2% (active); in the assay on UACC-257 melanoma, -44.6% (active); with M14 melanoma it was -63.4% (active); with HCT-15 colon, -56.8% (active); with HT29 colon, -2.38% (active). Moreover, the growth is 21.6% in the assay on SNB-19 CNS; -83.2% (active) with U251 CNS; 8.84% (active) in the assay on PC-3 prostate; -79% (active) in the assay on SK-MEL-5 melanoma; -73.7% (active) in the assay on UACC-62 melanoma; -100% (active) with LOX IMVI melanoma. For the same compound, in the assay on SK-MEL-28 melanoma, the growth is -75.6% (active).
